This is a sample that favours compounds with a hit; in the whole collection about 13% have one here.
OTUD3 block: human OTUD3 deubiquitinase inhibition | purified OTUD3, Ub-rhodamine fluorescence, 2 h | inhibition, % at 25 µM | Q5T2D3 | 47,000 tested, 0.7% active
USP30 block: inhibitors of human USP30 deubiquitinase; 47,000 tested, 5.3% active; purified USP30, Ub-rhodamine cleavage fluorescence; inhibition, % at 25 µM; Q70CQ3
USP28 block: blocks human USP28 ubiquitin-rhodamine cleavage. Q96RU2. purified USP28, Ub-rhodamine cleavage fluorescence, 30 min. inhibition, % at 25 µM. 47,000 tested, 3% active. AID 1645857
USP17 inh: human USP17-like deubiquitinase inhibition | A8MUK1 | purified USP17, Ub-rhodamine cleavage fluorescence, 3 h | inhibition, % at 50 µM | 47,000 tested, 6.5% active | AID 1645855
Target sequence (A8MUK1 whole entry, looked up): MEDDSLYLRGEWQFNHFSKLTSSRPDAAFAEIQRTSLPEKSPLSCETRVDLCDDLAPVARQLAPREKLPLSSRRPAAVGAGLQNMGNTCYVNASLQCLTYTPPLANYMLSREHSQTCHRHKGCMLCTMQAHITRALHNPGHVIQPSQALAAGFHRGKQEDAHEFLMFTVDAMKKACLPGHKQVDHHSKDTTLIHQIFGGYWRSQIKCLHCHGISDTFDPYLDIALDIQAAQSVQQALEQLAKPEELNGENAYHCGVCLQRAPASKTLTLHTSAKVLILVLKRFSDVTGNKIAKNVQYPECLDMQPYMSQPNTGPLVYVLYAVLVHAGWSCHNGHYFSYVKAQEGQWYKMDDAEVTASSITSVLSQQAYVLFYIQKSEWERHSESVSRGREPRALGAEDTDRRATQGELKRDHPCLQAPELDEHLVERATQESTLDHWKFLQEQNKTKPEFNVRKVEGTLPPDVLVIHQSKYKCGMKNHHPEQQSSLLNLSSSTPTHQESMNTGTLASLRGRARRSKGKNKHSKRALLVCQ
USP8 inh: human USP8 deubiquitinase inhibition; P40818; purified USP8, Ub-rhodamine cleavage fluorescence, 30 min; inhibition, % at 20 µM; 47,000 tested, 4.2% active; AID 1645853
USP10 inh: human USP10 deubiquitinase inhibition. Q14694. purified USP10, Ub-rhodamine fluorescence, 60 min. inhibition, % at 20 µM. 47,000 tested, 1.1% active
Numbers without * were called inactive; x = no result given. No stated cut-off is given here; in the data, active means inhibition above about 30%; inactive means the rest.

SMILES	OTUD3 block	USP30 block	USP28 block	USP17 inh	USP8 inh	USP10 inh
CC1(C)Cc2c(sc3nc(SCCOc4ccccc4)nc(N)c23)CO1	5	16	9	16	-1	2
Nc1c(C(=O)NC2CCCCC2)nnn1-c1ccccc1F	0	17	13	3	3	4
O=C(C1CCCN(S(=O)(=O)Cc2ccccc2)C1)N1CCC(Cc2ccccc2)CC1 (centres undefined)	11	31*	14	3	9	6
Cc1ccc(C(=O)Nc2nnc3n2CCCS3)cc1	-6	-4	32*	-16	4	0
COc1cc(-n2c(C)nc3cc(C(=O)N4CCc5ccccc54)ccc32)cc(OC)c1OC	-16	3	-15	-15	1	-1
CC(Oc1ccc(F)cc1)C(=O)Nc1ccc2c(c1)NC(=O)CO2 (centres undefined)	12	-5	14	0	-28	2
Cc1c(Cl)ccc2c(=O)c3c([nH]c12)CCN(CC(=O)NCc1ccc2c(c1)OCO2)C3	29	-51	32*	49*	46*	-15
O=C(CSc1nnc2n1CCCCC2)Nc1ccc2[nH]c(=O)[nH]c2c1	-6	28	33*	68*	-22	0
Cc1noc(-c2cc(=O)n(CC(=O)NCc3ccccc3)c3ccccc23)n1	17	6	6	53*	1	10
Nc1ncnc(SCc2ccc(Cl)cc2)n1	2	23	4	54*	8	7
Cn1c(SCCOc2ccccc2Cl)nnc1-c1ccc2c(c1)OCCO2	8	39*	38*	17	5	3
COc1ccc(NC(=O)CCc2c(C)nc3c(c2C)c(=O)n(C)c(=O)n3C)cc1	-3	-2	-5	4	5	12
COc1ccc(C2CC(=O)Nc3nc(-c4ccccc4)[nH]c(=O)c32)cc1OC (centres undefined)	1	-7	-3	18	16	-1
COc1ccc(C(=O)N2CCCCC2c2ccn3nccc3n2)cn1 (centres undefined)	0	-2	-3	1	0	2
COc1ccccc1C1CCN(Cc2c(C)[nH]c3ccccc23)CC1	6	31*	16	0	-7	-4
CCOc1ccc(NC(=O)Cn2c(-c3ccccc3)cc(C(C)=O)c2C)cc1	15	37*	11	x	36*	22
CNc1nc(C2CCCN(S(=O)(=O)c3c(C)noc3C)C2)nc2c1CCN(C)C2 (centres undefined)	-37	-101	-31	-45	-19	-8
Cn1c(SCC(=O)c2ccc3c(c2)OCCCO3)nnc1-c1ccc2ccccc2c1	11	49*	31*	27	-4	20
Cc1ccc(CC(=O)NCC(=O)Nc2nc3ccccc3[nH]2)cc1	-1	-15	10	45*	6	6
CC1=C(C(=O)Nc2ccccc2C)C(c2ccccc2OCc2ccc(F)cc2)n2ncnc2N1 (centres undefined)	-14	-26	-11	-42	-203	-3
CCc1nc2c(C#N)c(-c3ccc(Cl)cc3)ccn2n1	32*	83*	41*	66*	36*	24
CC12CCCC(O1)c1c(cc3c(c1O)C(=O)c1c(O)cc(O)cc1C3=O)O2 (centres undefined)	-24	-125	-26	-22	-17	-7
COc1ccc(/C=C/C(=O)Nc2cccc(S(=O)(=O)Nc3ccccc3Cl)c2)c(OC)c1	10	69*	52*	7	66*	62*
CCC(=O)Nc1c(C)noc1/C=C\c1ccc(S(=O)(=O)Nc2ccccc2CC)cc1	-8	-36	-17	-14	-16	-3
COc1cc(C#N)ccc1OCC(=O)Nc1ccccc1Oc1ccccc1	-4	8	0	-4	0	9
CC(Nc1cccc(C(F)(F)F)c1)C(=O)Nc1ccc2c(c1)OCO2 (centres undefined)	-14	-38	-9	-8	21	-4
Cc1cccc(Nc2nc3c(S(=O)(=O)c4ccc(C(C)(C)C)cc4)nnn3c3ccccc23)c1C	1	-16	-1	9	23	0
O=C(CSc1nc(C2CC2)n(-c2ccccc2)n1)Nc1ccc2[nH]c(=O)[nH]c2c1	-5	-292	15	21	-45	0
O=C1CCc2cc(S(=O)(=O)Nc3ccc(Cl)cc3)cc3c2N1CCC3	0	7	23	2	-9	3
Cc1cc(N2C(=O)c3oc4ccc(F)cc4c(=O)c3C2c2cccc(OCc3ccccc3Cl)c2)no1 (centres undefined)	0	6	-2	-4	31*	5

High-throughput results: PubChem, Buhrlage Lab, Dana-Farber Cancer Institute and Novartis Institutes for BioMedical Research (Cambridge, Mass)
